Sampled rows, rich in hits. Any-hit rate of the full collection: about 19%.
DT40 TDP1 CPT = DT40-hTDP1 cell growth loss with CPT; Potency, µM (top dose mostly 46.2 µM), for inactives: at the highest dose activity change, negative = growth inhibition, most hits filed as inhibitors; chicken DT40 Tdp1-/-;hTDP1 cells + 20 nM CPT, ATP luminescence, 48 h; AID 686979; hit rate 12% among 420,000; also: nearly all actives have a fitted effect of over 55% in size
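Cell growth measured by CellTiter-Glo luminescence after a minimum 48 h, 37 C compound exposure with 20 nM CPT in Tdp1-knockout DT40 cells stably expressing hTDP1, seeded 400/well; qHTS titration format.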
HT1080-NT tox = kills 2HG-producing HT-1080-NT fibrosarcoma cells. HT-1080-NT fibrosarcoma viability, CellTiter-Glo ATP luminescence, 48 h. Potency, µM (doses to about 46.1 µM), for the others: at the top dose activity, negative = less viability, usual class: cytotoxic. hit rate 1.6% among 360,000;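 also: NT is the 2HG producing partner of a matched IDH1 knockdown line; 0% = DMSO-treated cells and -100% = media-only wells without cells; nearly all actives have a fitted effect of over 55% in size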
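Read-out is CellTiter-Glo luminescence after 10 minutes at room temperature, following 48 hours' compound treatment of HT-1080-NT cells (750 cells/well, RPMI, 5% FBS, 37 degrees C).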
DT40 TDP1 no CPT = qHTS for Inhibitors of human tyrosyl-DNA phosphodiesterase 1 (TDP1): qHTS in cells in absence of CPT. DT40 Tdp1-/- hTDP1 cells, no CPT, ATP luminescence, 48 h. Potency, µM (top dose mostly 46.2 µM), without a hit: at the top dose activity change, negative = growth inhibition, actives largely listed as inhibitors. hit rate 15% among 420,000. AID 686978, 2013; also: nearly all actives have a fitted effect of over 55% in size
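Cells were dispensed at 400 per well, compounds added by pin tool, plates incubated ≥48 hr at 37 °C, then CellTiter-Glo added for 30 min at room temperature before luminescence reading. Line: DT40 Tdp1-/- complemented with hTDP1; camptothecin omitted.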
KB-V1 MDR tox = kills drug-selected multidrug resistant KB-V1 cells | AID 1347076 | KB-V1 MDR cells viability, CellTiter-Glo, 72 h | hit rate 3.4% among 400,000 | Potency, µM (top dose mostly 46.1 µM), usual class: cytotoxic; also: nearly all actives have a fitted effect of over 60% in size
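Drug-selected KB-V1 cells, grown in DMEM lacking phenol red with 10% FBS, receive compound titrations; after three days at 37 degrees C, surviving cell ATP is quantified by CellTiter-Glo luminescence and responses normalized and curve-fitted.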
KB-3-1 tox = kills parental KB-3-1 adenocarcinoma cells. KB-3-1 viability, CellTiter-Glo ATP luminescence, 72 h. hit rate 1.4% among 400,000. AID 1347075. Potency, µM (highest dose often 46.1 µM), actives largely listed as cytotoxic; also: nearly all actives have a fitted effect of over 60% in size
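Using CellTiter-Glo luminescence, growth of non-resistant KB-3-1 adenocarcinoma cells is assessed 72 h after pin-tool compound addition at 37 °C. Normalized responses across the concentration series yield fitted curves.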
HT1080 IDH1KD tx = toxicity to HT-1080 IDH1 knockdown cells (counter line). HT-1080 IDH1 knockdown viability, ATP luminescence, 48 h. Potency, µM (doses to about 46.1 µM), for the others: top-dose activity, negative = toxicity, hits mostly cytotoxic. hit rate 2% among 360,000;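 also: 0% = DMSO wells and -100% = cell-free medium wells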
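Using the IDH1-knockdown HT-1080 line run in the same batch and compound series as the NT line, viability after 48 h at 37 °C was determined by CellTiter-Glo luminescence and expressed as % activity.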
Active calls of the source: *; i = inactive; ? = inconclusive; . = not tested or not shown; [ ] = another dose, or the depositor's remark. Calls follow the shape of the dose curve; as a rule, active = well fitted curve in the direction sought with a large enough effect; inconclusive = small, poorly fitted or top-dose-only effect, or another doubt; inactive = no such curve, though single readings can be large; an effect the other way counts as inactive or inconclusive. Unless noted, % is scaled to controls: 0 for no effect and ±100 for the full control effect; potency is read from the fitted curve at half-maximal effect.

SMILES	DT40 TDP1 CPT	HT1080-NT tox	DT40 TDP1 no CPT	KB-V1 MDR tox	KB-3-1 tox	HT1080 IDH1KD tx
COc1ccc(OC)c(NC(=O)Nc2cnccn2)c1	-1%	17%	21%	i	i	3%
O=C(NC(c1ccc(Cl)cc1)c1cc(Cl)c2cccnc2c1O)c1cccnc1 (stereo not drawn)	5.2µM*	?	4.1µM*	?	?	3.3µM*
COc1ccc(CNC(=O)c2cc3c(=O)n(Cc4cccs4)ccc3nc2C)cc1	?	.	-28%	i	18µM*	.
CCN1c2ccccc2N(C)C1(C)c1ccccc1 (stereo not drawn)	3.7µM*	?	3.7µM*	i	?	?
O=C1CC(c2ccco2)Sc2ccccc2N1 (stereo not drawn)	-13%	-19%	3%	i	i	-3%
COc1ccccc1-c1nn(CCC(=O)Nc2ccc(C)cc2)c2nc(C)cc(C)c12	?	.	13µM*	?	i	.
Cc1cc(C(=O)N2CCC2(C)C(=O)Nc2ccc3[nH]ncc3c2)nn1C (stereo not drawn)	?	4%	-18%	i	i	20%
COc1ccc(NS(=O)(=O)c2cc(OC)ccc2OC)cc1	-20%	7%	?	i	i	-3%
O=C(CCCCCn1c(=O)[nH]c2ccccc2c1=O)NCc1cccc(Cl)c1	-19%	.	-25%	i	i	.
CN1N=C(N)c2cn(C3OC(COP(=O)(O)O)C(O)C3O)c3ncnc1c23 (stereo not drawn)	?	-24%	-27%	?	1.8µM*	?
Cc1ccc2nc(-c3cccc(-c4cccc(Cl)c4)c3)c(NCc3ccccc3)n2c1	9.2µM*	?	?	?	i	?
CCn1c(=N)c(C(=O)NCc2ccccc2)cc2c(=O)n3cccc(C)c3nc21	-17%	.	-27%	i	i	.
COc1ccc(NC(=O)CSc2nc(=O)n(CCN3CCOCC3)c3c2CCC3)c(OC)c1	-2%	5%	-11%	i	i	1%
CC(NC(=O)COc1ccc(/C=N/NC(=O)CO)cc1)c1ccccc1 (stereo not drawn)	-19%	-7%	13%	i	i	0%
O=S(=O)(NCC(Nc1ccccc1)c1ccccc1)c1ccc(Cl)cc1 (stereo not drawn)	?	-16%	29µM*	21µM*	i	-11%
Cc1c(-n2cc(C(=O)O)c(=O)c3cc(F)c(N4CCCC4)c(F)c32)c(=O)n(-c2ccccc2)n1C	16µM*	-4%	23µM*	i	i	-5%
OC1C=CSc2nc3ccccc3n21 (stereo not drawn)	13µM*	-7%	15µM*	i	i	-17%
COc1cc(-c2nnc(SCCOc3ccc(Cl)cc3)o2)cc(OC)c1OC	?	.	8.2µM*	i	i	.
COc1cccc(/C=C/c2nc(C#N)c(N3CCC(C(N)=O)CC3)o2)c1	-25%	.	-30%	i	i	.
COc1ccc(OC)c(NC(=O)Nc2cccc3ccccc23)c1	-19%	2%	-19%	7.3µM*	i	9%
COc1ccc(C(=O)NC(=S)N2CCCCC2)cc1	?	0.56µM*	?	i	i	0.79µM*
COc1cc(C(=O)NCC(c2cccs2)N2CCOCC2)cc(Br)c1OCc1ccccc1 (stereo not drawn)	9.2µM*	-25%	9.2µM*	?	?	-9%
O=C(CSCc1cccc(F)c1)N1CCN(c2ccccc2)CC1	?	3%	?	21µM*	i	-7%
O=C(NCN1CCc2ccccc2C1)c1ccccc1	-19%	-3%	11%	i	i	20%
CCOc1ccccc1-n1c(SCC(=O)N2CCOCC2)nc2ccccc2c1=O	1%	4%	-30%	?	i	10%
SMILES	DT40 TDP1 CPT	HT1080-NT tox	DT40 TDP1 no CPT	KB-V1 MDR tox	KB-3-1 tox	HT1080 IDH1KD tx
CCOc1ccc(NC(=S)N2CCC(NC(=O)c3ccco3)CC2)cc1	-1%	-4%	-4%	i	i	10%
Cc1c(NS(=O)(=O)c2ccc(N3CCCCC3)c([N+](=O)[O-])c2)c(=O)n(-c2ccccc2)n1C	4%	16%	-3%	?	i	21%
Cn1c(=O)c2cc(NC(=O)Cc3ccccc3F)ccc2n1C/C=C/c1ccccc1	?	-4%	?	i	i	-6%
O=C(CSc1nnc2sc3ccccc3n12)NCc1ccco1	?	?	13µM*	i	?	?
CCCN1C(=O)/C(=C/c2ccc(N3CCCC3)c(C)c2)NC1=S	16µM*	-11%	21µM*	?	?	-8%
CCCNC(=O)Nc1ccc(NC(C)=O)cc1	-19%	-2%	?	i	i	-1%
CCCCCCC1CCC(C(=O)Nn2c(C)nc3ccccc3c2=O)CC1 (stereo not drawn)	?	14%	18µM*	?	i	12%
CS(=O)(=O)N(CC(=O)NCc1ccc(Cl)cc1)C1CCCCC1	21µM*	-10%	15µM*	i	?	11%
CCOc1ccc(-c2nnc3n2N=C(c2ccc(OC)cc2)CS3)cc1	-25%	5%	?	i	i	0%
CCOc1ccc(NC(=O)Cn2cc(C(=O)CC)c3ccccc32)cc1	13µM*	-17%	26µM*	i	i	-1%
Nc1ccn(CC(=O)N[C@H](CO)Cc2c[nH]c3ccccc23)c(=O)n1	15%	-5%	-5%	i	i	3%
Cc1ccc(/C=N/NC(=O)c2ccc3c(c2)OCCO3)s1	21µM*	?	21µM*	?	21µM*	13µM*
Cc1ccc(-n2nc(C(=O)c3ccccc3)n3c(=O)c(Cc4ccccc4)nnc23)cc1	?	-3%	12µM*	16µM*	i	-3%
CN(C)CCCn1c2c3ccccc3ccc2c2oc(=O)c3ccccc3c21	2.6µM*	-1%	4.6µM*	?	?	-26%
Cc1cc(CNC(=O)COC(=O)c2ccc(Cl)c(N)c2)cc(C)c1O	1%	-3%	-7%	i	i	-2%
O=C(O)c1cccc(N2C(=O)c3cc([N+](=O)[O-])cc4cc([N+](=O)[O-])cc(c34)C2=O)c1	?	?	?	i	i	?
COc1ccc(C(=O)CN2CCN(CCN3C(=O)c4cccc5cccc(c45)C3=O)CC2)cc1	?	-27%	21µM*	i	i	-30%
CCCCN(C)C(=O)C1CCCN(c2ncnc3onc(C)c23)C1 (stereo not drawn)	5.2µM*	.	1.8µM*	i	?	.
Cc1ccc2c(c1)N(CC(=O)NCC(C)c1ccccc1)C(=O)c1cccnc1O2 (stereo not drawn)	-27%	-2%	?	i	i	3%
Cc1ccc(S(=O)(=O)NNC(=O)NC23CC4CC(CC(C4)C2)C3)cc1	-2%	-1%	?	21µM*	i	-9%
CCCCn1c(N)c(N(C)C(=O)c2ccc(OCC3CCCO3)cc2)c(=O)[nH]c1=O (stereo not drawn)	1%	11%	-4%	i	i	-6%
Cc1onc(-c2ccccc2Cl)c1C(=O)Nc1cccc2cccnc12	9.2µM*	-26%	4.1µM*	12µM*	i	?

High-throughput results as filed in PubChem.
